Laboratory results as given in PubChem BioAssay (NCI).
Several values for one entry are separate records, joined by “and”; a condition that tells them apart may be missing. Identical values can stand only once. Compounds without any hit were thinned out: in the full panel of roughly 83,000, 20% have a hit.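 96-well plates, one dose, 48 hours. Percent growth reported; active if below 10.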 Activity calls are given as the source filed them.

test system: OVCAR-5 ovarian; experiment: NCI-60 one-dose screen, 48 h (100 = growth as untreated, 0 = no growth, -100 = all killed); details: 1 µM
Description: Growth inhibition of the OVCAR-5 human tumor cell line is measured as a screen for anti-cancer activity. Cells are grown in 96 well plates and exposed to the test compound for 48 hours. Compounds are tested at a single concentration, which is 10^-5 M for most compounds. The reported endpoint is percent growth (GI% or GIPRCNT), where numbers from 0 - 100% represent growth inhibition, and numbers from -100% - 0 represent cell death. For example, a value of 40 represents 60% growth inhibition. A value of 0 means no net growth occurred over the course of the experiment. A value of -40 indicates 40% of cells at the beginning of the experiment died by the end of the experiment. A value of -100 means all cells are dead at the end of the experiment.
NCI-60 Human Tumor Cell Lines Screen was performed using the standard one-dose NCI protocol, which is described in more detail at https://dtp.cancer.gov/discovery_development/nci-60/default.htm.
Compounds with GIPRCNT values below 10 were considered active. Activity score was based on GIPRCNT using the following formula: […]
Score is 0 for GIPRCNT values of 100 or above, 50 for GIPRCNT values of 0, and 100 for GIPRCNT values of -100.

Structure (SMILES)	growth
CC/C(=C(/c1ccc(O)cc1)c1ccc(OCCN(C)C(=O)COCCOCCNC(=O)Cc2ccc3c(c2)CN([C@@H]2CCC(=O)NC2=O)C3=O)cc1)c1ccccc1	95.3% (inactive)

same assay, conditions: 10 µM

Structure (SMILES)	growth
CC/C(=C(/c1ccc(O)cc1)c1ccc(OCCN(C)C(=O)COCCOCCNC(=O)Cc2ccc3c(c2)CN([C@@H]2CCC(=O)NC2=O)C3=O)cc1)c1ccccc1	86.6% (inactive)

same assay, conditions: 10 µM unless noted

Structure (SMILES)	growth
O=C(N/N=C/c1occc1Br)c1[nH]c2ccc(Br)cc2c1-c1ccccc1	-99.8% (active)
O=C1/C(=C/c2cnc(-c3ccccc3)s2)SC(=S)N1Cc1ccc2c(c1)OCO2	99.4% (inactive)
O=C(NN1C(=O)/C(=C/C=C/c2ccc([N+](=O)[O-])o2)SC1=S)c1ccc(O)cc1	-98.7% (active)
O=C(c1cc2cc(OCCCN3CCC3)ccc2[nH]1)N1C[C@@H](CCl)c2c1cc(OCc1ccccc1)c1ccccc21	-76.9% (active)
CC1=C(C(=O)OC(C)C)C(c2ccc(O)cc2)NC(=O)N1 (stereo not given)	105% (inactive)
CC(C)C[C@H](NC(=O)CNC(=O)C[C@H]1O[C@@H]2OC3(C)CC[C@H]4[C@H](C)CC[C@@H]([C@H]1C)[C@@]24O3)B(O)O	-32.6% (active)
CCC1(OC(=O)c2ccccc2SSCCOC(=O)CCCCC2SCC3NC(=O)NC32)C(=O)OCc2c1cc1n(c2=O)Cc2cc3ccccc3nc2-1 (stereo not given)	97% (inactive)
CCCCN1C(=O)/C(=C\C(=O)c2cc3ccccc3oc2=O)c2ccccc21	96.7% (inactive)
COc1cccc(-c2ccc(/C=N/NC(=O)c3[nH]c4ccc(Br)cc4c3-c3ccccc3)s2)c1	-5.23% (active)
COc1ccc(NC(=O)CSc2nnc(-c3ccc(-c4nc5ccc(Cl)cc5[nH]4)cc3)o2)cc1	59.8% (inactive)
S=C(Nc1ccc(OCc2nc3ccc(Cl)cc3[nH]2)cc1)NC1CCCCC1	-12.8% (active)
COc1cc(/C=C/C(=O)c2cnn(-c3cc(=O)[nH]c4ccc(Cl)cc34)c2C)cc(OC)c1OC	-52.3% (active)
Nc1nnc(CS(=O)(=O)c2ccccc2)s1	109% (inactive)
O=C(CSc1nc2ccccc2c(=O)[nH]1)Nc1ccccc1C(=O)O	105% (inactive)
CC(=O)c1c2c(c3ccc4c5ccccc5ccc4n13)C(=O)c1ccccc1C2=O	115% (inactive)
COc1cc(NC(=O)CSc2nnc(-c3ccc(-c4nc5ccc(Cl)cc5[nH]4)cc3)o2)cc(OC)c1OC	71.4% (inactive)
Fc1ccccc1CNc1nc(SCCN2CCOCC2)nc2c1cnn2CC(Cl)c1ccc(Br)cc1 (stereo not given)	71.3% (inactive)
COc1ccc(-c2cc(-c3cc(OC)c(OC)c(OC)c3)[nH]c(=O)c2C#N)cc1	79.1% (inactive)
CCCCCCCCc1ccc(C(=O)Nc2ccc(C)cc2C(=O)O)cc1	109% (inactive)

Structure (SMILES)	growth
O=C(OCCOCCO)N(c1cccc(Br)c1)c1nc(SCCN2CCOCC2)nc2c1cnn2CC(Cl)c1ccc(Br)cc1 (stereo not given)	34.7% (inactive)
O=C(Cn1c(-c2ccccc2)nc2ccccc21)N=Nc1c(O)[nH]c2ccc(Cl)cc12	18.5% (inactive)
Cc1ccc(C(=O)Nc2cc(-n3cnc(F)c3)cc(C(F)(F)F)c2)cc1C#Cc1cnc2cccnn12	68.3% (inactive)
CN(C)c1ccc(/C=C/c2n(Cc3ccc4ccccc4c3)c3ccccc3[n+]2Cc2ccc3ccccc3c2)cc1	-97.6% (active)
O=C(Cc1c(-c2ccccc2[N+](=O)[O-])n(-c2ncnc3c2c(-c2ccccc2)c(-c2ccccc2)n3Cc2ccccc2)[nH]c1=O)c1ccc(Cl)c(Cl)c1	55.1% (inactive)
COc1cc(NC(=O)C(C)C)ccc1C(=O)NC(=S)Nc1ccc(S(N)(=O)=O)cc1	110% (inactive)
CC(Nc1ncnc2ccc(-c3ccc4oc(N)nc4c3)cc12)c1ccccc1 (stereo not given)	25.4% (inactive)
NC1(c2ccc(-c3ccc4ncnc(NCc5ccccc5)c4c3)cn2)COC1	102% (inactive) and 103% (inactive)
CC[C@]12C=CCN3CC[C@]4(C(=C(C(=O)OC)C1)Nc1cc(OC)c([C@@H]5[C@H]6O[C@H]6[C@@]6(CC)CC(C(=O)OC)=C7Nc8cc(OC)ccc8[C@@]78CCN5[C@@H]68)cc14)[C@@H]32	93.2% (inactive)
COc1cc2cc(C(=O)N3C[C@@H](CCl)c4c3cc(OC(=O)N(CCC(=O)N3CCN(C)CC3)[C@H]3CCSSC3)c3ccccc43)[nH]c2c(OC)c1OC	-4.73% (active)
COC(=O)c1cc(C(=O)CBr)n2c1ccc1c3ccccc3ccc12	72.8% (inactive)
CN(C)c1nc(NCCNS(=O)(=O)c2ccc(C(=O)/C=C/c3ccc(C(F)(F)F)cc3)cc2)nc(N2CCOCC2)n1	5.43% (active)
OC1CCC(Cn2c(C(F)(F)F)cc3c(Cl)ncnc32)CC1 (stereo not given)	94.6% (inactive)
Nc1nnc(-c2cncc(Br)c2)c(-c2c[nH]c3ccc(Cl)cc23)n1	94.2% (inactive)
O=C(Nc1nc2ccc([N+](=O)[O-])cc2s1)Nc1ccccc1F	15.5% (inactive)
Oc1cncc(-c2ccc3ncnc(N4CCc5cc(F)c(Cl)cc54)c3c2)c1	59.8% (inactive)
N#C/C(=C/c1ccc(Cl)cc1)c1nnc(NC(=O)c2ccc(-n3c(=O)[nH]c4ccccc4c3=O)cc2)s1	83.9% (inactive)
COc1cc(/C=N/NC(=O)c2ccc(OCc3nc4ccc(C)cc4[nH]3)cc2)cc(OC)c1OC	88% (inactive)
C[C@@H]1[C@H]2C[C@@H](C[C@H]1NCc1nc3ccccc3n1C1CCCCCC1)C2(C)C	85.9% (inactive)
